Most compounds without a hit are left out; they make up all but 4% or so of the library.
Mtb bLac sens: beta-lactam sensitization of Mtb H37Rv, H37Rv; actives 0.27% (n = 330,000); AID 434955, 2010; M. tuberculosis H37Rv growth with meropenem, percent inhibition; inhibition, % at 25 µM; call rule not given here;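 note: growth measured after seven days incubation then overnight dye step; 0% = bacteria only wells and 100% = bacteria with antibiotic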
Rv3671c protease: Rv3671c serine protease inhibitors, primary screen, biochemical, fluorescence polarization, M. tuberculosis H37Rv; AID 2606, 2010; inhibition, % at 5.96 µM; P9WHR9; actives 0.048% (n = 320,000); in the data active = inhibition above about 38%;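 note: extracellular domain of Rv3671c used as enzyme; 0% = enzyme with DMSO and 100% = no enzyme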
Target sequence (P9WHR9 whole entry, looked up, the tested form may be a part): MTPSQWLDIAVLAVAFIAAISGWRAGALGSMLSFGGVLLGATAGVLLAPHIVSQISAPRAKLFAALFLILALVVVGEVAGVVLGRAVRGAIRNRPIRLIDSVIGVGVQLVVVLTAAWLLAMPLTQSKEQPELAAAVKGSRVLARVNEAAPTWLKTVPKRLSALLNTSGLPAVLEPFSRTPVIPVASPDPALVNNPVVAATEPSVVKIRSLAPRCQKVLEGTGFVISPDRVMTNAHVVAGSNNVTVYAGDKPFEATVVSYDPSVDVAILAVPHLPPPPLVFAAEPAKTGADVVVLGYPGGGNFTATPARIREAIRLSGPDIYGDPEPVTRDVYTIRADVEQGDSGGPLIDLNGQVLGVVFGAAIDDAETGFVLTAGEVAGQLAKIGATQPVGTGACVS
GDH-TPI counter-1: GDH-TPI coupling enzyme inhibitors, primary screen, artefact control for M. tuberculosis FBA inhibitor project, biochemical, absorbance, full deck. GDH-TPI coupled enzyme counterscreen, NADH absorbance. inhibition, % at 4.8 µM. actives 1.2% (n = 360,000); in the data active = inhibition above about 30%;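 note: 0% = DMSO wells and 100% = wells lacking the enzyme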
RecA intein inh: Mtb RecA intein splicing inhibitors, primary screen, biochemical, fluorescence, HTS; Protein RecA (Mycobacterium tuberculosis (strain ATCC 25618 / H37Rv)), P9WHJ3; actives 0.75% (n = 290,000); inhibition, % (test concentration not listed); AID 2221, 2009; cell-free RecA intein splicing; in the data active = inhibition above about 30%; inconclusive = no clear call, values can overlap the other calls;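 note: 0% = vehicle wells and 100% = reference inhibitor control wells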
Mtb FBA inh: Mtb FBA enzyme inhibitors, primary screen, biochemical, fluorescence, strain H37Rv; inhibition, % at 1 µM; actives 2.3% (n = 360,000); AID 588726, 2011; Fructose-bisphosphate aldolase (Mycobacterium tuberculosis (strain ATCC 25618 / H37Rv)), …; purified M. tuberculosis FBA, fluorescence read-out;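 note: 0% = vehicle and 100% = reference inhibitor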
UGM FP inh: M. tuberculosis UGM enzyme inhibitors, primary screen, biochemical, fluorescence polarization, single point. purified UGM, fluorescence polarization probe displacement. inhibition, % at 10 µM. actives 0.06% (n = 320,000); in the data active = inhibition above about 10%, passing the limit was not always enough; inconclusive = no clear call, values can overlap the other calls
Mtb FBA confirm: M. tuberculosis aldolase blockers, biochemical, fluorescence, strain H37Rv, confirmation; shares compounds with Mtb FBA inh; actives 78% (n = 5,600); inhibition, % at 1 µM; purified M. tuberculosis FBA, fluorescence read-out;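 note: 0% = vehicle wells and 100% = reference inhibitor wells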
GDH-TPI counter-2: GDH-TPI coupling enzyme inhibitors, artefact control for M. tuberculosis FBA inhibitor project, biochemical, fluorescence, high throughput. shares compounds with Mtb FBA inh. AID 652141, 2013. inhibition, % at 1 µM. GDH-TPI coupled enzyme counterscreen. actives 81% (n = 5,600); in the data active = inhibition above about 10%
* hit, by the source's call; i = inactive; ? = inconclusive; · = no result given; + = active, no number. Cut-off read from the data, not from the text of the source, unless noted: active = inhibition above about 27%; inactive = the rest.

SMILES | Mtb bLac sens | Rv3671c protease | GDH-TPI counter-1 | RecA intein inh | Mtb FBA inh | UGM FP inh | Mtb FBA confirm | GDH-TPI counter-2
O=C(c1cc(-c2cccs2)nc2ccccc12)N1CCN(S(=O)(=O)c2cccc(F)c2)CC1 | -5 | -16 | 15 | 1 | 38* | 1 | 123* | 92*
CC1(C)Oc2cc3oc(C(=O)O)cc(=O)c3cc2-c2ccccc21 | · | · | 19 | · | 95* | · | 19 | 6
CCN(CC)CCNC(=O)c1cc2c(=O)n(CC)c3ccccc3c2s1 | 13 | -4 | 24 | 1 | 72* | -4 | 42* | 36*
CC(=O)Nc1ccc2c(c1)nc1n2CCN(C2CCCCC2)C1 | · | · | 8 | · | 56* | · | 197* | 135*
CN(NS(C)(=O)=O)c1ncc(C(F)(F)F)cc1Cl | -1 | 6 | 4 | -6 | 2 | -1 | · | ·
O=C(Oc1ccc2c(=O)c(Oc3ccc4ccccc4c3)coc2c1)c1ccco1 | 0 | -3 | -10 | 2 | 40* | -1 | 42* | 35*
Cc1ccc(F)cc1NC(=O)CCNC(=O)c1ccc([N+](=O)[O-])cc1 | 4 | -2 | 0 | 1 | 37* | -2 | 163* | 124*
NC(=O)c1nsc(C(=O)N(c2cccc(F)c2)C(C(=O)NCC2CCCO2)c2cccs2)c1N (configuration not stated) | 3 | -1 | 7 | -3 | 34* | 0 | 86* | 76*
c1ccc(-c2cn3ccccc3n2)cc1 | · | · | 4 | · | 35* | · | 8 | 3
Cc1ccc(N2CC(=O)N(NC(=O)c3sc4nc(C)cc(C)c4c3N)CC2=O)cc1 | -1 | 10 | 6 | -7 | 48* | 1 | 59* | 47*
O=C(O)C(=O)/C(=C\c1cccc(Cl)c1)c1ccc2ccccc2n1 | 20 | -16 | 13 | -5 | 79* | 2 | + | +
CCOC(=O)c1sc(Nc2nc3c(OC)cccc3s2)nc1C | -2 | 6 | 1 | -3 | 66* | 0 | 64* | 57*
Cc1cc2nn(-c3ccc(F)cc3)nc2cc1N | 4 | -2 | 46* | -33 | 54* | 1 | 179* | 136*
Cc1cc(=O)oc2cc(NC(=O)COc3ccccc3[N+](=O)[O-])ccc12 | -1 | -5 | 7 | · | 18 | 1 | · | ·
O=C(N/N=C/c1coc2ccc(Cl)cc2c1=O)c1ccncc1 | 100 | · | -6 | 6 | 2 | -1 | · | ·
O=C(N/N=C\c1c(F)c(F)c(F)c(F)c1F)c1ccc(-c2ccccc2)cc1 | 0 | -3 | 5 | 0 | 1 | 6 | · | ·
O=C(NCc1ccc2c(c1)OCO2)c1ccc2c(c1)S(=O)(=O)c1ccccc1C2=O | 0 | 0 | 15 | -1 | 2 | 1 | · | ·
O=C(CCSc1ccc(Br)cc1)Nc1cccnc1 | 10 | 1 | 2 | 0 | 0 | 0 | · | ·
O=C(CC[C@H]1O[C@@H](n2ccc(=O)[nH]c2=O)[C@H](O)[C@@H]1O)NCc1ccc2c(c1)OCO2 | · | · | · | · | 0 | · | · | ·
COC(=O)c1cnc(N2CCOCC2)nc1C(F)(F)F | -4 | 11 | 3 | -1 | 3 | -5 | · | ·
CCc1cccc(C)c1NC(=O)CSc1nc2ccccc2n1CC(=O)N(C)C | 7 | 1 | -2 | · | 6 | -1 | · | ·
O=C(O)CCCCCN1C(=O)/C(=C/c2cn(-c3ccccc3)nc2-c2cccs2)SC1=S | · | · | 2 | · | -11 | · | · | ·
CCOC(=O)c1[nH]c2ccc(F)cc2c1NC(=O)c1ccccc1C(=O)O | 8 | · | -2 | -6 | 59* | 0 | 5 | 0
COc1cccc2c(=O)c3cccc(N)c3[nH]c12 | 8 | -20 | -1 | -136 | 5 | 0 | · | ·
O=c1nc2c(-c3ccccc3F)n[nH]n2c2ccccc12 | 12 | 10 | -2 | 0 | 49* | 2 | 77* | 57*
SMILES | Mtb bLac sens | Rv3671c protease | GDH-TPI counter-1 | RecA intein inh | Mtb FBA inh | UGM FP inh | Mtb FBA confirm | GDH-TPI counter-2
Nc1ccc(C=Cc2ccc(N)cc2)cc1 | · | · | · | · | 88* | · | 153* | 116*
CCOCc1cc(C)[nH]c(=O)c1C#N | 1 | -5 | 15 | 2 | 68* | -1 | 175* | 148*
C(=C\c1ccco1)/C1=NN(c2ccccc2)C(c2ccco2)C1 (configuration not stated) | 12 | -15 | 12 | -193 | 40* | -3 | + | +
CCCOc1ccc2c3c(c(=O)oc2c1)CCCC3 | 15 | -8 | 3 | 3 | 60* | 2 | 97* | 76*
O=C(CSc1nnc(C2CCCCC2)o1)Nc1ccccc1Cl | 2 | 5 | -18 | 2 | -1 | 1 | · | ·
O=c1[nH][nH]c(-c2ccccc2O)c1C(C[N+](=O)[O-])c1ccc(Br)cc1 (configuration not stated) | 100 | -7 | 0 | 14 | -1 | -1 | · | ·
CC(C)c1cc(=O)n2c(nc3ccccc32)[nH]1 | 7 | 4 | 3 | -9 | 45* | -1 | 119* | 108*
Cc1cccc(C(=O)NNC(=O)c2ccc(O)cc2)c1 | -4 | 1 | -4 | -1 | 1 | -1 | · | ·
O=C(CN1C(=O)NC2(CCCC2)C1=O)Nc1nc2ccccc2s1 | -8 | -6 | 3 | 3 | 3 | 5 | · | ·
Cn1cc(C=C2C(=O)NC(=O)NC2=O)c2ccccc21 | -6 | 8 | 6 | 0 | -12 | 8 | · | ·
COc1ccccc1NS(=O)(=O)c1cccc(C(=O)NNC(=O)c2ccc(Cl)nc2)c1 | 3 | 5 | 4 | · | -6 | · | · | ·
N#Cc1ccc(S(=O)(=O)NC[C@H]2O[C@@H](n3ccc(N)nc3=O)[C@H](O)[C@@H]2O)cc1 | · | · | 4 | · | -1 | · | · | ·
